Assay results as given in PubChem BioAssay.
Calls of active or inactive are those of the source. Unless noted, the rule behind the calls is not given here.

Tests used:
[1] = system: XIP peptide (Xip251-270) binding; test: small-molecule binders of XIP peptide, primary screen, biochemical, small-molecule microarray, fluorescence 635/667 nm, 0.1 µg/mL protein (AID 1182); conditions: fluorescent protein binding, 635 nm, higher = more signal, called active from +8 up or from −8 down
[2] = system: XIP peptide (Xip251-270); test: small-molecule binders of XIP peptide, primary screen, biochemical, small-molecule microarray, fluorescence 635/667 nm, 0.5 µg/mL protein (AID 1183); conditions: small-molecule microarray binding, fluorescence 635 nm; higher = more signal
[3] = Plasmodium falciparum growth inhibition, primary screen, strain 3D7, DAPI fluorescence, 100 nL (AID 1184);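 note: parasites grown inside human red blood cells in medium with human serum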; conditions: P. falciparum 3D7 growth, 3 d, higher = more signal
[4] = molecular target: Homeobox protein Hox-A13 (Mus musculus) (UniProt Q62424); test: inhibitors of HoxA13-DNA binding, primary screen, biochemical, fluorescence polarization, labeled oligonucleotide (AID 1185); conditions: 15 min, higher = more signal, called active from +8 up or from −8 down
[5] = inhibitors of hydroxyurea-induced Chk1 phosphorylation, primary screen, imaging, HeLa, phospho-Chk1 antibody, percent positive cells (AID 1186); conditions: hydroxyurea-induced phospho-Chk1 immunofluorescence imaging, higher = more signal
[6] = inhibitors of hydroxyurea-induced Chk1 phosphorylation, primary screen, imaging, HeLa, phospho-Chk1 nuclear intensity (AID 1187); conditions: hydroxyurea-induced phospho-Chk1 immunofluorescence imaging, higher = more signal

Homeobox protein Hox-A13 (Mus musculus), sequence (Q62424 whole entry, looked up): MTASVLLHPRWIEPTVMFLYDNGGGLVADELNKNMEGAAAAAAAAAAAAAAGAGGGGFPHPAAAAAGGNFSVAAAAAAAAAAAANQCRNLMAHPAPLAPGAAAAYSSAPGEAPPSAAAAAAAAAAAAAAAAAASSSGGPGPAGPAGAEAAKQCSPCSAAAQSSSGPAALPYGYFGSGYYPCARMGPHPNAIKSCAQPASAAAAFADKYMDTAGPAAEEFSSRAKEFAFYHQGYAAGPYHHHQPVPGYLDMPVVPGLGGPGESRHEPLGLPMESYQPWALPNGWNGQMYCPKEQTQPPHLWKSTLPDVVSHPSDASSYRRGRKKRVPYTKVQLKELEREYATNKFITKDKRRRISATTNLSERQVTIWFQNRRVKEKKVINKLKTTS

| SMILES | composite z-score [1] | composite z-score [2] | z-score [3] | z-score [4] | z-score [5] | z-score [6] |
| --- | --- | --- | --- | --- | --- | --- |
| CC(C)Cc1ccc(CN2CC[C@@H](NC(=O)c3ccccc3)C2)cc1 | 0.321 (inactive) | 0.447 | -1.68 | -1.52 (inactive) | -0.681 (inactive) | -0.744 (inactive) |
| COc1cc(Cc2cc3c(c(-c4ccccc4)n2)[Si](C(C)C)(C(C)C)OC3)cc(OC)c1OC | -0.166 (inactive) | -1.01 | -0.822 | -0.497 (inactive) | -0.628 (inactive) | -0.317 (inactive) |
| COc1ccc([Si](C)(C)[C@H]2[C@H](CCO)O[C@@]3(C(=O)N(Cc4ccccc4)c4ccc(NC(=O)[C@H](C)O)cc43)[C@@H]2C)cc1 | -0.0359 (inactive) | -0.313 | -2.6 | -5.67 (inactive) | -1.59 (inactive) | -0.751 (inactive) |
| CC(C)N1CC=CC23O[C@@H]4/C=C\CCCOC(=O)C4[C@H]2C(=O)N(C(C)CO)[C@@H]3C1=O (some centres undefined) | -0.0835 (inactive) | 0.0575 | 0.261 | -4.1 (inactive) | -1.36 (inactive) | -0.988 (inactive) |
| C=CC[C@]12N=C(c3ccc(OCCCO)cc3)O[C@H]1c1ccccc1N(CCC)C2=O | -0.0641 (inactive) | 0.842 | -2.33 | -4.5 (inactive) | -0.206 (inactive) | -0.234 (inactive) |
| CCCCC(=C=CC[C@@H](O)c1ccccc1OCCO)C[C@@H](O)c1ccccn1 | 0.161 (inactive) | 0.338 | -1.48 | -5.1 (inactive) | -0.0323 (inactive) | -0.123 (inactive) |
| C=CC[C@]1(C(N)=O)N=C(c2ccc(OCCCO)cc2)O[C@H]1c1ccccc1N=[N+]=[N-] | 1.26 (inactive) | 0.688 | -1.98 | -5.2 (inactive) | -0.37 (inactive) | -0.532 (inactive) |
| COc1ccc(CCNC(=O)[C@@H]2c3ccccc3C(=O)N(Cc3cc(F)cc(C(F)(F)F)c3)[C@H]2c2ccc(CO)cc2)cc1 | 0.614 (inactive) | 0.906 | -1.42 | -3.95 (inactive) | -0.0525 (inactive) | 0.275 (inactive) |
| C=CCN1C(=O)[C@@]2(O[C@@H](CCO)[C@H]([Si](C)(C)c3ccc(OC)cc3)[C@H]2C)c2cc(N3CCCCC3=O)ccc21 | 0.561 (inactive) | 0.625 | -2.42 | -6.02 (inactive) | -1.22 (inactive) | -0.485 (inactive) |
| O=C(NC1CC1)[C@@H]1c2ccccc2C(=O)N(C2CCCCC2)[C@H]1c1ccc(CO)cc1 | 0.969 (inactive) | 0.647 | -1.1 | -3.16 (inactive) | -0.312 (inactive) | -0.617 (inactive) |
| O=C(O)C1=CC[C@H]2C(=O)N(c3ccccc3)C(=O)[C@@H]12 | 0.688 (inactive) | 0.783 | 0.0472 | -3.04 (inactive) | -0.416 (inactive) | -0.647 (inactive) |
| COCCOC(=O)N1C(=O)[C@@]2(c3cc(C#CCNC(N)=O)ccc31)[C@H](C(=O)N1CCN(c3ncccn3)CC1)[C@H]1C(=O)O[C@H](c3ccccc3)[C@H](c3ccccc3)N1[C@@H]2c1ccc(O)cc1 | -0.417 (inactive) | 0.288 | 0.614 | -0.508 (inactive) | -0.171 (inactive) | -0.206 (inactive) |
| C=CCNC(=O)[C@H]1[C@@H]2C(=O)O[C@@H](c3ccccc3)[C@@H](c3ccccc3)N2[C@@H](c2ccc(O)cc2)[C@]12C(=O)N(C(=O)OCCOC)c1ccc(C#Cc3ccc(OC)cc3)cc12 | -0.184 (inactive) | 0.625 | -0.812 | -1.16 (inactive) | 0.0708 (inactive) | 0.21 (inactive) |
| CC[C@@H]1C=C(C(=O)O)[C@H](c2cccc(Cl)c2)N1S(=O)(=O)c1ccc(C)cc1 | 0.415 (inactive) | 0.141 | 1.85 | -3.71 (inactive) | 0.198 (inactive) | -0.141 (inactive) |
| C=CC[C@H](OC(=O)Nc1ccc(SC)cc1)c1ccc(O)c(F)c1 | 1.07 (inactive) | -0.193 | -0.249 | -0.845 (inactive) | 0.355 (inactive) | 0.417 (inactive) |
| O=C1O[C@H](c2ccccc2)[C@H](c2ccccc2)N2[C@H]1[C@@H](C(=O)O)[C@]1(C(=O)Nc3ccc(C#CC4(O)CCCCCC4)cc31)[C@H]2c1ccccc1OCCO | 0.168 (inactive) | 0.779 | -0.21 | -5.71 (inactive) | 0.152 (inactive) | 0.579 (inactive) |
| C=CCC(OC(C)=O)[C@@H]1[C@@H](N(Cc2cccc3ccccc23)C(=O)c2ccc(C)cc2)c2cc(OCCCO)ccc2N1C(=O)Cc1ccc2ccccc2c1 (some centres undefined) | -0.929 (inactive) | 0.0814 | -0.145 | -0.0782 (inactive) | -0.648 (inactive) | -0.416 (inactive) |

| SMILES | composite z-score [1] | composite z-score [2] | z-score [3] | z-score [4] | z-score [5] | z-score [6] |
| --- | --- | --- | --- | --- | --- | --- |
| [N-]=[N+]=NCc1ccccc1C[C@@]1(C(=O)NCCN2CCOCC2)N=C(c2ccc(OCCCO)cc2)O[C@@H]1c1ccccc1 | 0.682 (inactive) | 0.629 | -2.11 | -4.43 (inactive) | 0.174 (inactive) | 0.47 (inactive) |
| COC(=O)[C@@]1(Cc2ccc(F)cc2)[C@H]2c3cc(C(=O)N4CCCC4)n(Cc4ccc(OC(F)(F)F)cc4)c3C[C@H]2CN1C(=O)c1ccccc1 | 0.124 (inactive) | 0.267 | 0.096 | -3.8 (inactive) | 1.06 (inactive) | 0.639 (inactive) |
| CC(C)c1ccc(NN2C(C(O)C3=C[C@H]4C[C@@H](C3)C4(C)C)C=CC3C(=O)N(c4ccccc4)C(=O)C32)cc1 (some centres undefined) | 1.35 (inactive) | 0.464 | -0.0979 | -2.33 (inactive) | -0.0307 (inactive) | -0.257 (inactive) |
| O=C1c2ccccc2[C@](Cc2ccccc2I)(C(=O)NCCN2CCOCC2)[C@H](c2ccc(CO)cc2)N1Cc1ccccc1C(F)(F)F | 0.0302 (inactive) | 0.627 | -1.29 | -4.81 (inactive) | -0.0107 (inactive) | -0.105 (inactive) |
| COC(=O)[C@@]1(Cc2ccc(OC)cc2)[C@@H]2[C@@H](CC(=O)[C@H]2CC(=O)C(=O)N(C)C)CN1C(=O)c1ccccc1 | 0.206 (inactive) | 0.516 | -1.56 | -2.61 (inactive) | 0.0341 (inactive) | -1.04 (inactive) |
| CO[C@H]1O[C@H](CO)[C@@H](OC(=O)CCc2ccccc2)[C@@H]2OC(=O)[C@@H](Cc3ccc4ccccc4c3)C/C=C/C[C@H](Cc3ccc4ccccc4c3)C(=O)O[C@@H]12 | 0.204 (inactive) | 0.448 | -2.13 | -4.15 (inactive) | -0.267 (inactive) | -0.343 (inactive) |
| COCCOC(=O)N1C(=O)[C@@]2(c3cc(C#CCCO)ccc31)[C@H](C(=O)N1CCN(c3ncccn3)CC1)[C@H]1C(=O)O[C@H](c3ccccc3)[C@H](c3ccccc3)N1[C@@H]2c1ccc(OCCO)cc1 | 0.472 (inactive) | 0.838 | -2.04 | 0.211 (inactive) | -0.0621 (inactive) | -0.0646 (inactive) |
| CCCCCN1CC=CC23O[C@@H]4/C=C\CCCOC(=O)C4[C@H]2C(=O)N(CCO)[C@@H]3C1=O (some centres undefined) | -0.0751 (inactive) | 0.663 | -1.31 | -3.77 (inactive) | 0.169 (inactive) | 0.205 (inactive) |
| CCCCN1CC=CC23O[C@@H]4/C=C\CCCOC(=O)C4[C@H]2C(=O)N(CCCCCCO)[C@@H]3C1=O (some centres undefined) | 0.723 (inactive) | 0.803 | -0.165 | -4.71 (inactive) | -0.624 (inactive) | -0.137 (inactive) |
| COC(=O)[C@]1(Cc2ccccc2CN=[N+]=[N-])N=C(c2ccc(OCCCO)cc2)O[C@@H]1c1ccccc1N=[N+]=[N-] | 0.0771 (inactive) | 0.724 | -2.04 | 0.381 (inactive) | -0.485 (inactive) | -0.543 (inactive) |
| CC[C@H]1C2=C3C(CC[C@H]4C(OCc5ccc(F)cc5C(F)(F)F)OC[C@](C)([C@@H]34)N(C(=O)OC(C)(C)C)C2)C(COC(C)=O)C1COC(C)=O (some centres undefined) | 0.28 (inactive) | 0.633 | -1.24 | -3.07 (inactive) | 0.127 (inactive) | 0.294 (inactive) |
| CCCCCCCCCCC(O)C1C=CC2C(=O)N(C)C(=O)C2N1Nc1ccccc1 (centres undefined) | 1.04 (inactive) | -1.39 | -0.0339 | -2.87 (inactive) | 0.999 (inactive) | 0.135 (inactive) |
| CC1C2C(CCCO)=CC(C3C(=O)N(C)C(=O)C23)N1Cc1cccc(OC(F)(F)F)c1 (centres undefined) | 1.17 (inactive) | 0.806 | -1.7 | -7.46 (inactive) | -0.324 (inactive) | -0.301 (inactive) |
| C=CCNC(=O)[C@@H]1[C@H]2C(=O)O[C@H](c3ccccc3)[C@H](c3ccccc3)N2[C@H](c2ccc(OCCO)cc2)[C@@]12C(=O)Nc1ccc(C#CC3=CCCCC3)cc12 | 1.45 (inactive) | 0.799 | -1.39 | 1.89 (inactive) | 0.269 (inactive) | 0.273 (inactive) |
| O=C1c2ccccc2[C@@]2(Cc3ccccc3N(CC(F)(F)F)C2=O)[C@H](c2ccc(CO)cc2)N1Cc1ccccc1 | -0.158 (inactive) | -0.48 | -1.17 | 1.26 (inactive) | -0.191 (inactive) | -0.494 (inactive) |
| CC(C)c1ccc(NN2C(C(O)C3CCCCC3)C=CC3C(=O)N(c4ccccc4)C(=O)C32)cc1 (centres undefined) | 0.668 (inactive) | 0.788 | 0.142 | -2.78 (inactive) | 0.333 (inactive) | -0.566 (inactive) |
| COc1ccc([Si](C)(C)[C@H]2[C@H](CC(=O)N(CCO)Cc3ccccc3)O[C@@]3(C(=O)N(c4ccccc4)c4ccccc43)[C@@H]2C)cc1 | -0.372 (inactive) | 0.342 | -2.62 | -5.46 (inactive) | -0.807 (inactive) | -0.763 (inactive) |
